Reference: the supplement of paper PMC10849652
About 7,900 targets were measured; listed, in parts, are those with a hit and a random draw of the rest. About 0.6% of all pairs of compound and target were hits.

Legend:
Assay in all cases: log2 fold change, soluble protein after heating vs DMSO (PISA); higher = thermal stabilisation; K562 cells, 10 uM, 30 min; active = over 0.2 and 3.5 SD of the protein, either way, in both replicates (recomputed)
Nexturastat A = compound: CCCCN(Cc1ccc(C(=O)NO)cc1)C(=O)Nc1ccccc1 [Nexturastat A]
Summary of the method: (§1)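 K562 cells (2×10^6 cells/mL) were treated with 10 μM compound for 30 min, and aliquots were heated for 3 min over 48°C-58°C. Pooled aliquots were extracted in PBS with 0.5% NP-40 at 4°C, and the supernatant after 21,000xg for 90 min was measured by TMTpro 16plex LC-MS/MS with channel sums equalised. Reported thermal stability, relative to control samples and from duplicates, is a log2 fold change.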

[1] = compound: CCCc1cc(C)[nH]c(=O)c1CNC(=O)c1cc(-c2ccnc(N3CCN(C)CC3)c2)cc2c1cnn2C(C)C
Summary of the method: as §1

[2] = compound: CC1=C(C=C(C=C1)NC(=O)C2=CC(=CC=C2)C(C)(C)C#N)NC3=CC4=C(C=C3)N=CN(C4=O)C
Summary of the method: as §1

[3] = compound: CC1=C(C=C(C=C1)NC(=O)C2=CC(=CC=C2)N(C)C)NC(=O)C3=CC=C(C=C3)O
Summary of the method: as §1

[4] = compound: CC1=NC(=CC=C1)C2=C(N=C(N2)C(C)(C)C)C3=CC4=NC=CN=C4C=C3
Summary of the method: as §1

vemurafenib = compound: CCCS(=O)(=O)Nc1ccc(F)c(C(=O)c2c[nH]c3ncc(-c4ccc(Cl)cc4)cc23)c1F [vemurafenib]
Summary of the method: as §1

barasertib = compound: CCN(CCCOc1ccc2c(Nc3cc(CC(=O)Nc4cccc(F)c4)[nH]n3)ncnc2c1)CCOP(=O)(O)O [barasertib]
Summary of the method: as §1

[5] = compound: CC1=CC=C(C=C1)SC2=C3C=C(SC3=CN=C2)C(=O)N
Summary of the method: as §1

[6] = compound: CCCS(=O)(=O)Nc1ccc(F)c(C(=O)c2c[nH]c3ncc(Cl)cc23)c1F
Summary of the method: as §1

givinostat = compound: CCN(CC)Cc1ccc2cc(COC(=O)Nc3ccc(C(=O)NO)cc3)ccc2c1 [givinostat]
Summary of the method: as §1

Measured: log2 fold change

DDX46, A0A0C4DG89
inactive: Nexturastat A 0.058 | [1] 0.149

DCAF4 (UniProt Q8WV16)
inactive: [2] 0.03 | [3] 0.072 | Nexturastat A -0.132 | [1] -0.061

CTSS (UniProt P25774)
inactive: [2] 0.032 | [3] -0.045 | [4] -0.068 | vemurafenib -0.053

EPHX2 (UniProt E5RI53)
inactive: Nexturastat A 0.029 | barasertib 0.094

EIF3J isoform 2 (UniProt O75822)
inactive: [2] -0.1 | [5] 0.032 | [4] -0.02 | Nexturastat A 0.048 | vemurafenib -0.17 | [6] -0.062 | [1] -0.613 | givinostat -0.129 | barasertib -0.071

DOLPP1 (UniProt Q86YN1)
inactive: [3] 0.012 | [5] -0.094 | [4] 0.026 | vemurafenib -0.057 | [6] -0.042 | [1] -0.018 | givinostat -0.027 | barasertib 0.057

EIF2AK3 (UniProt Q9NZJ5)
Chain of UniProt Q9NZJ5 (Q9NZJ5 whole entry, looked up): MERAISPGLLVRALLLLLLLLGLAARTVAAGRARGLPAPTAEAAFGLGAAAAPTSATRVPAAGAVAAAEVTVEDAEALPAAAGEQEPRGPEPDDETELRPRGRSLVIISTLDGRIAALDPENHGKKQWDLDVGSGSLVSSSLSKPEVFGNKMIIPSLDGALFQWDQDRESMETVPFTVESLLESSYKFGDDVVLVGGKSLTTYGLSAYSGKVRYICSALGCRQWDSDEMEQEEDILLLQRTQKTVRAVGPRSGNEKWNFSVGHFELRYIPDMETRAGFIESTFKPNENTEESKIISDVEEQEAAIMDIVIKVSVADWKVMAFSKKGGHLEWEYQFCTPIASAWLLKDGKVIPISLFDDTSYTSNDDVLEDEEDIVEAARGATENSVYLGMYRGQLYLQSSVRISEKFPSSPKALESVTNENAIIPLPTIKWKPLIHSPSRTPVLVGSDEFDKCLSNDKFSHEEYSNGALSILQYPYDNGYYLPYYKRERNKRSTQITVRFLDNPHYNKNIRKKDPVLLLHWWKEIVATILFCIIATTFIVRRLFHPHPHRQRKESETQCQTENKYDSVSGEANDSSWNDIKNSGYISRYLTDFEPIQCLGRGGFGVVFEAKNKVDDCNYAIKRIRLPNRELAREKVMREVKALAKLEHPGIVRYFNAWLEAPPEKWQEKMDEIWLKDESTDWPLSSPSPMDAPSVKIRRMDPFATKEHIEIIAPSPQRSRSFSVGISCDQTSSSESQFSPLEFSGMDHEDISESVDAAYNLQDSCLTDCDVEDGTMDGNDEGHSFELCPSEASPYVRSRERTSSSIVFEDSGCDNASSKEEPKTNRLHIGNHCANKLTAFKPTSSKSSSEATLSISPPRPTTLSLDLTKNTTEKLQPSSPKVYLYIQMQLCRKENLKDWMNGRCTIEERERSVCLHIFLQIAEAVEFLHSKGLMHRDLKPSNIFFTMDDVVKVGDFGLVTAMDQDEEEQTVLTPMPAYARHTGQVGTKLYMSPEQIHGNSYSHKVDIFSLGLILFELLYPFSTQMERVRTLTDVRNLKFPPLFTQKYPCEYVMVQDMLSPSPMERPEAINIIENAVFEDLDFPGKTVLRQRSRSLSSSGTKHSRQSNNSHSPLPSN
inactive: [5] 0.036 | [4] -0.043 | Nexturastat A -0.595 | [6] -0.161 | [1] 0.244 | givinostat 0.027 | barasertib 0.151

F2RL3 (UniProt Q96RI0)
inactive: [3] 0.032 | [5] 0.053 | vemurafenib -0.156 | [6] 0.035 | givinostat -0.06

EDRF1 (UniProt Q3B7T1)
inactive: [2] -0.022 | [3] 0.21 | Nexturastat A -0.042 | [1] 0.019 | givinostat 0.114 | barasertib -0.036

EHBP1 (UniProt Q8NDI1)
inactive: [1] -0.028

DNAL1 (UniProt Q4LDG9)
inactive: [3] 0.049 | [4] 0.069 | Nexturastat A -0.135 | vemurafenib 0.013 | barasertib 0.012

FAM135A (UniProt Q9P2D6)
Chain of UniProt Q9P2D6 (Q9P2D6 whole entry, looked up): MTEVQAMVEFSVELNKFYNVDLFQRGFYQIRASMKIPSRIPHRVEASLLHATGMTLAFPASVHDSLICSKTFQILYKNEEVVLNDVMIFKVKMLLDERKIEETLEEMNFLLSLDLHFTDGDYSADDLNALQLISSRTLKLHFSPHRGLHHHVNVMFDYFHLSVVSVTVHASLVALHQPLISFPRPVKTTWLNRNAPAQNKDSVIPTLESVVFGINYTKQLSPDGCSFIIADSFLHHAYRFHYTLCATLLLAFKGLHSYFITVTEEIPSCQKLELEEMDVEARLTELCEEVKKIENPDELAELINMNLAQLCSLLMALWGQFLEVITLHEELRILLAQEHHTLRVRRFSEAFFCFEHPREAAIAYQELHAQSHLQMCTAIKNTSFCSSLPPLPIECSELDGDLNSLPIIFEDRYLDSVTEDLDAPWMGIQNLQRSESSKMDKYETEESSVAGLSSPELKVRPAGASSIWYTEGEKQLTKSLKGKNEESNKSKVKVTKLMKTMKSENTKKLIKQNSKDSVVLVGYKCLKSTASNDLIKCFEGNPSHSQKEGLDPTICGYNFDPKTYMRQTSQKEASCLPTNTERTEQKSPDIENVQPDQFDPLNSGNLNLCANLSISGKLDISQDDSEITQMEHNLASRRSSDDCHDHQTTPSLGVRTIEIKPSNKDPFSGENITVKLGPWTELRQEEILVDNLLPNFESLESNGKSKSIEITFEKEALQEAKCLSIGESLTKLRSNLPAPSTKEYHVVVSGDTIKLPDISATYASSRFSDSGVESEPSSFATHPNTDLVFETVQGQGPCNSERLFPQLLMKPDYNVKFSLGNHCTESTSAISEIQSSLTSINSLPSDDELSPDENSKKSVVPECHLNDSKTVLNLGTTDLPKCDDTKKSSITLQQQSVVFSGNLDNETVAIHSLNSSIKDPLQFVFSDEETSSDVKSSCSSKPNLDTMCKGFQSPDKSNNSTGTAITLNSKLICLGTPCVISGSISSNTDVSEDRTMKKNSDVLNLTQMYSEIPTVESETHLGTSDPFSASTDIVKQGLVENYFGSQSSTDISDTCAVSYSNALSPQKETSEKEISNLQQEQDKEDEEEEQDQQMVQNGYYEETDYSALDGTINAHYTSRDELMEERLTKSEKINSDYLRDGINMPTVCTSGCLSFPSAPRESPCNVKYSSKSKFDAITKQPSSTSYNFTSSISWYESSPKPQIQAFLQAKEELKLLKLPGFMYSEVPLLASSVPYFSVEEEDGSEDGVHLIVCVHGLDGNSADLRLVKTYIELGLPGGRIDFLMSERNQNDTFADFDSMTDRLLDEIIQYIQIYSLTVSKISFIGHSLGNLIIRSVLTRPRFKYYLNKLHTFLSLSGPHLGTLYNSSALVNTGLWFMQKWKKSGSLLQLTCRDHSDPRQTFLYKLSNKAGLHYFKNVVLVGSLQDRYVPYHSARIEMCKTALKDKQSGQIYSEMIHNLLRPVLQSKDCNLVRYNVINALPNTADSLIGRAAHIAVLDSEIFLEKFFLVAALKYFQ
inactive: [2] -0.178 | vemurafenib -0.042 | givinostat 0.131
active: Nexturastat A 0.5

DENND1A isoform 6 (UniProt Q8TEH3)
inactive: [5] 0.025 | [4] -0.009 | vemurafenib -0.119 | [6] 0.114 | barasertib 0.293

DOP1A (UniProt Q5JWR5)
Chain of UniProt Q5JWR5 (Q5JWR5 whole entry, looked up): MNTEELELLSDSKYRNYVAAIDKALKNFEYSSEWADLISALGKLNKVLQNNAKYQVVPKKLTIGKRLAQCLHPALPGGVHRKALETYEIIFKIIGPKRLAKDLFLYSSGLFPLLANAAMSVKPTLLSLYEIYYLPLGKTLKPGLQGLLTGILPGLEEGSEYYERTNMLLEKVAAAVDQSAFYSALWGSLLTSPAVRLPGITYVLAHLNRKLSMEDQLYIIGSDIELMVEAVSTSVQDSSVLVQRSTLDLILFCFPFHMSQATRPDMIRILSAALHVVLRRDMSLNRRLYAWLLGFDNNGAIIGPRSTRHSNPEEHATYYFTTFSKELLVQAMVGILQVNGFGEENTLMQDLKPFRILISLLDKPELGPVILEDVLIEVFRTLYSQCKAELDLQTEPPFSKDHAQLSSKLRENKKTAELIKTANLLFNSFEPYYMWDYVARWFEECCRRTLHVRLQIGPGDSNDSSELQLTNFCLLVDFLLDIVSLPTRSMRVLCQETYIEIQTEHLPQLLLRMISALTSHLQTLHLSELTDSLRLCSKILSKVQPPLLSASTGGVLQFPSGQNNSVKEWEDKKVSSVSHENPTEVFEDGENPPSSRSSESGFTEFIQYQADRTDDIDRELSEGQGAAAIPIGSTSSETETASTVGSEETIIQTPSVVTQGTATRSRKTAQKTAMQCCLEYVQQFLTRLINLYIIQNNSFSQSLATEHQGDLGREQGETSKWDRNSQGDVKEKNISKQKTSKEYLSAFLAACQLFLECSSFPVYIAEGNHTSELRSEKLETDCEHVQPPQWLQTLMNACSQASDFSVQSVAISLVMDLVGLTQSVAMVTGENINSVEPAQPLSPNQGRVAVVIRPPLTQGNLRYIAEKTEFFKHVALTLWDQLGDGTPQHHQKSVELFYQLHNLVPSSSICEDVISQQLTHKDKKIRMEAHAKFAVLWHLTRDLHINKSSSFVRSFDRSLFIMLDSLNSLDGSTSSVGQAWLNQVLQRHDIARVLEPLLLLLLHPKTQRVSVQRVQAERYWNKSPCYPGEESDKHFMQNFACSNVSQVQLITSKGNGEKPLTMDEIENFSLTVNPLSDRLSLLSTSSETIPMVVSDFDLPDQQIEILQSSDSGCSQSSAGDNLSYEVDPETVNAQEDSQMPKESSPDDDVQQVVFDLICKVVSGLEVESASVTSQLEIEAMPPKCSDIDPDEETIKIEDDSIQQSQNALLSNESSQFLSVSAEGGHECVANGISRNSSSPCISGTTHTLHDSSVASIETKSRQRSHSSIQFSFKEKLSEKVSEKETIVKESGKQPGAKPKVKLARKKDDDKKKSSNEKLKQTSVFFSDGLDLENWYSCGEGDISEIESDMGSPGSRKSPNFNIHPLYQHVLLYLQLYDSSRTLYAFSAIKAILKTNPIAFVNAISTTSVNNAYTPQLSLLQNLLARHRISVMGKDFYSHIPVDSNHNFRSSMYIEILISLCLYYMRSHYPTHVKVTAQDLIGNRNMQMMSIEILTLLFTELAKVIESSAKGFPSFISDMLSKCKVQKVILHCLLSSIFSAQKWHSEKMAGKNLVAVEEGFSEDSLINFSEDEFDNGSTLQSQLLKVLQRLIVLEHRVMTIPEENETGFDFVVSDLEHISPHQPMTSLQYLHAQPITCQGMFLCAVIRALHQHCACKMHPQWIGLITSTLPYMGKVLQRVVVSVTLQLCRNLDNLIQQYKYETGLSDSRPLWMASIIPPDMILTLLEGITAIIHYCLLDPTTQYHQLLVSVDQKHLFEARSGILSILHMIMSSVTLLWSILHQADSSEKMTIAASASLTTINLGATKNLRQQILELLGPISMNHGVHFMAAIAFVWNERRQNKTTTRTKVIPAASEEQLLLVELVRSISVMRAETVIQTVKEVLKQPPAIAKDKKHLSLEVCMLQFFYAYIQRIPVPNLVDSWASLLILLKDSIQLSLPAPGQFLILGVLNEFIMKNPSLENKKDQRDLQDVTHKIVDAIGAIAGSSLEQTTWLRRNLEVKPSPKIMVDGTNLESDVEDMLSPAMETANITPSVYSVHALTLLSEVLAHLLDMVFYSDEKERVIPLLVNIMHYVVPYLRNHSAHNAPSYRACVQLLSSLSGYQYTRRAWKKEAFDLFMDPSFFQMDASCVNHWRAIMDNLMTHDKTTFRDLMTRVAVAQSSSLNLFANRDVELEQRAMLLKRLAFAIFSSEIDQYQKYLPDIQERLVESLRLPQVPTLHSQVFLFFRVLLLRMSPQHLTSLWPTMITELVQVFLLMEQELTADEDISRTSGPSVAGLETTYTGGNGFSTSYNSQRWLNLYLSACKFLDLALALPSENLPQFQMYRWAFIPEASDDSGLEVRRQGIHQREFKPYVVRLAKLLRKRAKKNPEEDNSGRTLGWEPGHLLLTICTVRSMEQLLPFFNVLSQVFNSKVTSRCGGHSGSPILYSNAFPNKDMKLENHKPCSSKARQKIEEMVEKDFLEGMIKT
active: Nexturastat A 0.47
inactive: vemurafenib 0.045 | [1] -0.166 | givinostat 0.057 | barasertib -0.047

DCAF12 (UniProt Q5T6F0)
inactive: [2] -0.136 | [1] 0.08

DPYSL2 (UniProt Q16555)
inactive: [2] -0.056 | [5] 0.03 | [4] 0.033 | Nexturastat A -0.176 | vemurafenib -0.056 | [6] -0.002 | [1] -0.065 | givinostat 0.03 | barasertib 0

EZH2 isoform 2 (UniProt Q15910)
inactive: [2] 0.063 | [5] 0.127 | [4] 0.149 | Nexturastat A -0.173 | vemurafenib 0.377 | [6] 0 | givinostat 0.097 | barasertib 0.045
active: [1] 0.949

EEF1D isoform 3 (UniProt P29692)
inactive: [1] -0.674 | givinostat -0.236

DLK1 (UniProt P80370)
inactive: [4] -0.033 | Nexturastat A -0.003 | vemurafenib -0.026

EEF2K (UniProt O00418)
inactive: [3] 0.006 | [5] 0.043 | Nexturastat A 0.201 | vemurafenib 0.089 | [6] 0.157 | [1] 0.15 | givinostat -0.041

EID1 (UniProt Q9Y6B2)
inactive: [2] -0.047 | [5] 0.019 | Nexturastat A 0.18 | [6] -0.107 | [1] 0.135 | givinostat -0.134

ERF (UniProt P50548)
inactive: [2] -0.551 | Nexturastat A 0.033 | givinostat -0.133

DHPS (UniProt M0R1T2)
inactive: [2] 0.118 | barasertib 0.11

ELOVL7 (UniProt A1L3X0)
inactive: Nexturastat A 0.016 | givinostat 0.034

DHRS13 (UniProt Q6UX07)
inactive: [2] -0.106 | [3] 0.027 | [4] -0.055 | vemurafenib -0.062 | [1] 0.084 | givinostat 0.249

DERPC (UniProt P0CG12)
active: givinostat 0.454
inactive: [3] -0.052 | [4] 0.005 | vemurafenib 0.07 | [1] -0.029 | barasertib 0.012

DDB1 isoform 2 (UniProt Q16531)
inactive: [2] -0.144 | Nexturastat A -0.061 | barasertib 0.116

EIF4G1 (UniProt Q04637)
inactive: vemurafenib -0.071

CTNNBL1 (UniProt Q8WYA6)
inactive: [5] 0.185 | vemurafenib -0.02 | [6] -0.166 | barasertib 0.012

ELAC1 (UniProt Q9H777)
inactive: [2] 0.003 | [5] -0.051 | [4] -0.049 | Nexturastat A 0.011 | vemurafenib -0.017 | [6] 0.007 | givinostat -0.023

DEGS1 (UniProt O15121)
inactive: [2] -0.088 | [5] 0.003 | Nexturastat A -0.062 | vemurafenib -0.185 | [6] 0.033 | [1] -0.053 | givinostat -0.023 | barasertib -0.018

DNAH10 (UniProt Q8IVF4)
inactive: [2] -0.034 | [4] -0.114 | Nexturastat A 0.434 | vemurafenib -0.067 | [1] -0.269 | givinostat 0.307 | barasertib 0.014

DNAJB1 (UniProt M0R128)
inactive: vemurafenib -0.002 | barasertib 0.135

ENTR1 (UniProt Q96C92)
inactive: [5] -0.091 | vemurafenib 0.06 | [6] -0.105 | givinostat 0.062

FAM117B (UniProt Q6P1L5)
inactive: [3] -0.035 | [4] -0.126 | Nexturastat A 0.394 | vemurafenib 0.043 | givinostat 0.212

FAM160A2 isoform 2 (UniProt Q8N612)
inactive: [3] 0.134 | [4] 0.016 | Nexturastat A -0.066 | vemurafenib -0.164 | [1] -0.172 | barasertib 0.109

FADS1 (UniProt F5GYH4)
inactive: [4] -0.254 | vemurafenib -0.052 | barasertib 0.024

ENTPD7 (UniProt Q9NQZ7)
inactive: [2] -0.033 | [5] 0.012 | [4] 0.142 | Nexturastat A 0.047 | [6] -0.1 | [1] -0.068 | givinostat 0 | barasertib -0.009
